Hit rate of the full screen: of about 48,000 compounds, about 13,000 (27%) showed an effect of 50% or more. Some of the results follow.
What follows are compounds tested on Wolbachia pipientis (assay: Anti-Wolbachia Cell-Based Screen). Details: 5 µM.
Type: functional
Parameters: scale not given: in the data most compounds retested in dose-response had high values
With `CNC(=O)[C@@H]1C[C@H]2CN(Cc3c(C)noc3C)C[C@H]2N1C(C)C.O=C(O)C(F)(F)F.O=C(O)C(F)(F)F` the “Percent Effect” value was -23.54%.
In the case of `COC(=O)C(CO)NC(=O)c1cn(Cc2ccccc2F)nn1` (stereo unspecified), the “Percent Effect” value is reported as -17.52%.
`CO[C@H]1CN(CC2CC2)[C@@H]2CCCO[C@H]12.O=C(O)C(F)(F)F` was tested, and the “Percent Effect” value was 102.7%.
`CO[C@H]1CN(CC2CCOCC2)[C@@H]2CCCO[C@H]12.O=C(O)C(F)(F)F` was tested, and the “Percent Effect” value was 117.1%.
For `CN(C)C(=O)CN1CC[C@H]2[C@H]1CCN2c1ncccn1.O=C(O)C(F)(F)F.O=C(O)C(F)(F)F`, the “Percent Effect” value was -4.997%.
For `CNC(=O)[C@H]1C[C@@H]2CN(C(=O)c3cncc(C)c3)C[C@@H]2N1C`, the “Percent Effect” value was -44.11%.
For `Cc1ccc(CC(=O)N2CCN(C(C)c3ccccc3F)CC2)cn1` (stereo unspecified), the “Percent Effect” value was 7.645%.
For `O=C(Nc1cccnc1)[C@H]1CO[C@H]2CCNC[C@H]2C1.O=C(O)C(F)(F)F.O=C(O)C(F)(F)F`, the “Percent Effect” value was 99.23%.
`CN(C)C(=O)[C@@H]1CC[C@@H]2[C@@H](CCN2Cc2ccccn2)O1.O=C(O)C(F)(F)F.O=C(O)C(F)(F)F` was tested, and the “Percent Effect” value was -15.27%.
For `COCc1cncc2c1CCN(Cc1cccnc1)C2`, the “Percent Effect” value was 101.9%.
With `Cc1cc(CN2C[C@@H]3CN(C(=O)c4ccsc4)CCO[C@@H]3C2)no1.O=C(O)C(F)(F)F` the “Percent Effect” value was 15.19%.
For `O=C(O)C(F)(F)F.c1cnc(N2CCOCC3(CN(Cc4cc[nH]n4)CCO3)C2)nc1` (stereo unspecified), the “Percent Effect” value was 10.86%.
In the case of `Cc1nc(CN2CCO[C@H]3CN(C(=O)Cc4cccs4)C[C@H]32)cs1`, the “Percent Effect” value is reported as 2.702%.
With `CCn1cncc1Cn1ncc2ccccc2c1=O` the “Percent Effect” value was 88.95%.
`Fc1cnc(N2CCOCC3(CCCNC3)C2)nc1` (stereo unspecified) was tested, and the “Percent Effect” value was -3.763%.
`O=C1CO[C@H]2CN(C3CCOCC3)C[C@H]2N1Cc1ccccn1` was tested, and the “Percent Effect” value was -4.247%.
In the case of `COc1ccc(CCN)cc1-c1ccc(O)cc1`, the “Percent Effect” value is reported as -1.441%.
In the case of `Fc1cccc(CN2CCC3(CCN3c3ncccn3)C2)c1.O=C(O)C(F)(F)F` (stereo unspecified), the “Percent Effect” value is reported as 74.85%.
With `CC(C)CN1CCCC2(CCN(c3ccc(C#N)cn3)C2)C1.O=C(O)C(F)(F)F` (stereo unspecified) the “Percent Effect” value was -6.214%.
For `CN1CCO[C@@H]2CN(S(=O)(=O)c3cccnc3)C[C@@H]2C1.O=C(O)C(F)(F)F.O=C(O)C(F)(F)F`, the “Percent Effect” value was 131.4%.
In the case of `CC(=O)N1CCC2(CC1)NC(=O)[C@H]1CN(Cc3cccnc3)C[C@H]12`, the “Percent Effect” value is reported as -21.72%.
With `CCOCCNC1(c2ccc(Cl)cc2)CCOCC1` the “Percent Effect” value was -4.765%.
`CCCN1CCC2(Cc3ccccc3NC2=O)C1` (stereo unspecified) was tested, and the “Percent Effect” value was -12.05%.
With `CN1CCN([C@H]2COC[C@@H]3CN(Cc4cccnc4)C[C@@H]32)CC1` the “Percent Effect” value was 3.012%.
`O=S(=O)(c1ccc(Cl)cc1)N1C[C@@H]2CCN[C@@H]2C1` was tested, and the “Percent Effect” value was -24.32%.
For `c1cc(CN2CCOCC3(CCNCC3)C2)ccn1`, the “Percent Effect” value was -46.48%.
`CCO[C@H]1CN(CC2CC2)[C@@H]2CCCO[C@H]12.O=C(O)C(F)(F)F` was tested, and the “Percent Effect” value was 109.7%.
`COCCN1C[C@@H](C)[C@@]2(COCCN(C(=O)c3ccccn3)C2)C1.O=C(O)C(F)(F)F.O=C(O)C(F)(F)F` was tested, and the “Percent Effect” value was -2.288%.
For `CC(C)C(NC(=O)c1ccccc1)C(=O)N1CCC2(CC1)OCCO2` (stereo unspecified), the “Percent Effect” value was -14.78%.
In the case of `O=C(O)C(F)(F)F.O=C(O)C(F)(F)F.O=C1N(c2cccnc2)CCC12CCCN(Cc1ccco1)C2` (stereo unspecified), the “Percent Effect” value is reported as 8.384%.
In the case of `CC(=O)N1CCN([C@@H]2CN(C(=O)Cc3ccccc3C)C[C@H]2O)CC1`, the “Percent Effect” value is reported as 157.7%.
With `CN(C)Cc1cncc2c1CCN(Cc1cnn(C)c1)C2.Cl.Cl.Cl` the “Percent Effect” value was -9.802%.
In the case of `Cc1ccc(C(=O)N2C[C@@H]3CCN(C(C)C)C[C@@H]3C2)cn1.O=C(O)C(F)(F)F`, the “Percent Effect” value is reported as -22.14%.
In the case of `COc1ccccc1OCCCN1CC=C(c2cnn(C)c2)CC1`, the “Percent Effect” value is reported as 5.6%.
For `O=C(O)C(F)(F)F.O=C(c1ccncc1F)N1C[C@@H]2OCCN(CC3CC3)[C@@H]2C1`, the “Percent Effect” value was -13.64%.
In the case of `O=C(C1CCC1)N1CC[C@]2(O)CCN(Cc3ncccn3)C[C@@H]2C1`, the “Percent Effect” value is reported as 9.794%.
With `Cc1ccccc1C1(CN)CCCCC1` the “Percent Effect” value was 0.8163%.
With `COCCN1CCO[C@H]2CN(C(=O)c3ccncc3F)C[C@H]21.O=C(O)C(F)(F)F` the “Percent Effect” value was -13.21%.
In the case of `CN1CCO[C@H]2CN(C(=O)c3ccncc3F)C[C@H]21.O=C(O)C(F)(F)F`, the “Percent Effect” value is reported as -9.265%.
`Cc1cc(NC2CC3(CCN(Cc4ncccc4F)C3)C2)ncn1` (stereo unspecified) was tested, and the “Percent Effect” value was 100.5%.
`Cc1ccc(C(=O)N2C[C@H](N3CCOCC3)[C@@H]3OCCC[C@@H]32)cn1.O=C(O)C(F)(F)F.O=C(O)C(F)(F)F` was tested, and the “Percent Effect” value was 103.6%.
`CN(C)CCN1CCN(CC2CC2)c2ncccc2C1` was tested, and the “Percent Effect” value was 104.8%.
`CCN1C(=O)C2(CCN(CCN(C)C)CC2)c2ccccc21.O=C(O)C(F)(F)F.O=C(O)C(F)(F)F` was tested, and the “Percent Effect” value was 97.23%.
`COC(=O)NCCC(=O)NC(C)Cc1ccccc1Br` (stereo unspecified) was tested, and the “Percent Effect” value was -17.72%.
For `COc1c(CNCCc2c[nH]c3cc(F)ccc23)c(C(C)C)nn1C`, the “Percent Effect” value was 79.98%.
In the case of `CC(C)(C)c1n[nH]c(C2CN(CC3CCC3)CCO2)n1` (stereo unspecified), the “Percent Effect” value is reported as 7.516%.
For `CC(C)(C)c1cn(C[C@H]2CC3CCN2C[C@@H]3C(=O)NC2CC2)nn1` (stereo partly specified), the “Percent Effect” value was 12.02%.
In the case of `Cc1cccc(CN2C[C@@H]3OCCN(c4cnccn4)[C@@H]3C2)n1.O=C(O)C(F)(F)F`, the “Percent Effect” value is reported as -8.161%.
`CC(C)CN1CC[C@@H]2[C@@H]1CCN2C(=O)N(C)C.O=C(O)C(F)(F)F` was tested, and the “Percent Effect” value was -11.1%.
For `Cc1nc(CN2CCO[C@H]3CN(C(=O)c4ccncc4)C[C@H]32)cs1`, the “Percent Effect” value was 6.304%.
`O=C(O)C(F)(F)F.O=C(O)C(F)(F)F.c1cnc(N2CCN3C[C@H](Oc4cncnc4)C[C@H]3C2)nc1` was tested, and the “Percent Effect” value was 105.8%.
